Records with an inconclusive call do not appear. A call without a number means that no potency is given here. A number with no mark means an inactive call. Calls of active or inactive are those of the source. Calls follow the shape of the dose curve; as a rule, active = well fitted inhibition curve with a large enough effect; inconclusive = small, poorly fitted or top-dose-only effect; inactive = no such curve, though single readings can be large or run the other way. *1 amine or outer side, *2 acyl side, *3 side chain or, on linkers, in order; H or OH if unused. Where a SMILES comes first, the peptide text is derived from it. Bridges are numbered along the chain shown (N, C = ends). X6 = O=C(CCC[*:2])[*:1]
Test system: Zika virus NS2B-NS3 protease (unlinked complex)
Experiment: Primary screen GU Rhodamine qHTS for Zika virus inhibitors: Unlinked NS2B-NS3 protease assay (AID 1347159); also: nearly all actives have a fitted effect of over 60% in size
Settings: Recombinant ZIKV NS2B-NS3 protease, Rhodamine110 substrate fluorescence; series mostly up to 107 µM
Summary of the method: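 Noncovalent NS2B hydrophilic domain–NS3 protease domain complex (25 nM) preincubated 15 min at room temperature with compounds (up to 114 microM) in 10 mM Tris-HCl pH 8.0, 0.01% Tween 20; 1.5 microM Rhodamine110 substrate added, fluorescence change over 15 min fitted to Hill equation.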

Compound	Potency	activity change, negative = inhibition
CC1(C)NC2N(C1=O)c1ccccc1C2(O)CC(C(=O)O)n1cnc2ccccc2c1=O (centres undefined)	inactive	
COC1CC(=O)C23C(=O)NC(CC(C)C)C2C(C)C(C)=CC3/C=C(\C)CCC1O (centres undefined)	inactive	
COc1ccccc1CC(C(=O)O)N(C)C(=O)c1ccccc1 (centres undefined)	inactive	
C[C@]1(OC(=O)/C=C/c2ccccc2)C[C@H](O)[C@]2(O)C=CO[C@@H](O[C@@H]3O[C@H](CO)[C@@H](O)[C@H](O)[C@H]3O)C12 (some centres undefined)	inactive	
O=C(NN1CCCCC1)c1nn(-c2ccc(Cl)cc2Cl)c(-c2ccc(C#Cc3ccc(C(F)(F)F)cc3)s2)c1CNS(=O)(=O)N1CCCC1	inactive	
CC1=CC(=O)OC(C)(CC(C)(O)C(=O)O)C1 (centres undefined)	inactive	
CCOC(=O)c1c(C)nn(-c2cccc([N+](=O)[O-])c2)c1C	inactive	
CC[C@H](C)[C@@H]1NC(=O)[C@H](Cc2ccc(OC)cc2)NC(=O)CCCSC[C@@H](C(=O)N2CCC[C@H]2C(=O)N[C@@H](CC(C)C)C(=O)NCC(N)=O)NC(=O)[C@H](CC(N)=O)NC(=O)[C@H](CCC(N)=O)NC1=O (Y(Me)IQNCPLG-NH2; linker N-5 via X6)	inactive	
C[C@H]1[C@H](C)CC[C@]2(C(=O)O)CC[C@]3(C(=O)O)C(=CCC4[C@@]5(C)CC[C@H](O[C@@H]6O[C@H](C)[C@@H](O)[C@H](O)[C@H]6O)C(C)(C)C5CC[C@]43C)[C@H]12 (some centres undefined)	inactive	
CC(=O)N1CCN(NC(=O)c2ccc(F)cc2)CC1	inactive	
CC(C)(O)C1CCC2(C)C3C(O)C4C(C13)C42CO (centres undefined)	inactive	
CC(=O)O[C@@H]1[C@H](O[C@@H]2OC[C@](O)(CO)[C@H]2O)[C@@H](O[C@@H]2O[C@@H](C)[C@H](O)[C@@H](O)[C@H]2O)[C@H](OC(=O)[C@]23CCC(C)(C)C[C@H]2C2=CCC4[C@@]5(C)C[C@H](O)[C@H](O[C@@H]6O[C@H](C(=O)O)[C@@H](O)[C@H](O)[C@H]6O)[C@@](C)(C(=O)O)C5CC[C@@]4(C)[C@]2(C)CC3)O[C@@H]1C (some centres undefined)	inactive	
COCCN(C)Cc1ccc2nc3sc(C(=O)N(C)C4CCCCC4)cn3c2c1	inactive	
CC1(C)C[C@H]2C3=CCC4[C@@]5(C)CC[C@H](O[C@H]6O[C@H](C(=O)O)[C@@H](O)[C@H](O)[C@H]6O[C@H]6O[C@H](CO)[C@@H](O)[C@H](O)[C@H]6O[C@@H]6O[C@H](CO)[C@@H](O)[C@H](O)[C@H]6O)[C@](C)(CO)C5CC[C@@]4(C)[C@]3(C)CC[C@@]2(C)[C@H](O[C@@H]2OC[C@H](O)[C@H](OC3O[C@H](CO)[C@@H](O)[C@H](O)[C@H]3O)[C@H]2O)[C@@H]1O (some centres undefined)		6.08% [at 19.1 µM]
CC(=O)c1c(O)cc2c(c1C)C(=O)CC(O)C2 (centres undefined)	inactive	
CC(=O)O[C@H]1[C@H](C)[C@@H](O)[C@H]2[C@@H]1C=C(C(=O)O)[C@H]1C[C@@H]3[C@H]([C@H]21)[C@H]1C(=O)O[C@@H]2CC[C@@]3(C)O[C@]1(O)[C@@H]2C	inactive	
CC(C)(C)c1cc(CN2CCN(CC(O)c3ccc(Cl)cc3)CC2)cc(C(C)(C)C)c1O (centres undefined)	inactive	
C[C@]12CCC(=O)C=C1[C@@H](O)C[C@@H]1[C@@H]2[C@@H](O)C[C@@]2(C)[C@H]1CC[C@]2(O)C(=O)CO	inactive	
COc1ccc(/C=C/C(=O)O[C@@H]2[C@@H](O)[C@H](C)O[C@@H](OC3C4C=COC(O[C@@H]5O[C@H](CO)[C@@H](O)[C@H](O)[C@H]5O)C4C4(CO)OC34)[C@@H]2O)cc1OC (some centres undefined)	inactive	
Cc1c(-c2ccnn2C)cc(C(=O)NCc2ccc(S(C)(=O)=O)cn2)c(=O)n1-c1cccc(C(F)(F)F)c1	inactive	

Compound	Potency	activity change, negative = inhibition
CC[C@H](/C=C/[C@@H](C)[C@H]1CC[C@H]2[C@@H]3CC=C4C[C@@H](O)CC[C@]4(C)[C@H]3CC[C@]12C)C(C)C		1.47% [at 11.5 µM]
C[C@@H]1CC[C@]2(C)C3(C)CC[C@@]2(OC3=O)[C@@]12C[C@H](c1ccoc1)OC2=O	inactive	
OC[C@H]1O[C@@H](n2cnc3c(NCc4ccc(O)cc4)ncnc32)[C@H](O)[C@@H]1O	inactive	
COC(=O)C1=CO[C@@H](O[C@@H]2O[C@H](CO[C@@H]3O[C@H](COC(=O)/C=C/c4ccc(O)cc4)[C@@H](O)[C@H](O)[C@H]3O)[C@@H](O)[C@H](O)[C@H]2O)[C@@H]2C(CO)=CC[C@H]12	inactive	
CCC(C)(O)C(O)C(=O)OCc1ccc(O[C@@H]2O[C@H](CO)[C@@H](O)[C@H](O)[C@H]2O)c(OC)c1 (some centres undefined)	inactive	
COc1cc(N2CCC(N(C)C)CC2)ccc1Nc1ncc(Cl)c(Nc2ccccc2P(C)(C)=O)n1	inactive	
CC(=O)OC[C@]12[C@H](OC(C)=O)C(=O)[C@@H]3[C@@H](OC(C)=O)[C@@]14O[C@@]3(C)COC(=O)c1cccnc1[C@@H](C)[C@H](C)C(=O)O[C@@H]([C@H](OC(C)=O)[C@@H]2OC(C)=O)[C@]4(C)O	inactive	
C=C1C(OC(C)=O)C(=O)C2C(C)(C)C(OC(C)=O)CCC2(C)C1CC(OC(C)=O)/C(C)=C/COC(C)=O (centres undefined)	inactive	
COC(=O)[C@@]1(O)C=CC[C@@H]2[C@@]3(C)C[C@@H](c4ccoc4)OC(=O)[C@H]3CC[C@]21C	inactive	
CCC(CC)n1ccc2c(C(=O)NCc3c(C)cc(C)[nH]c3=O)cc(C#N)cc21	inactive	
C[C@@H]1O[C@@H](O[C@H]2[C@H](OC(C#N)c3ccc(O)cc3)O[C@H](CO)[C@@H](O)[C@@H]2O)[C@H](O)[C@H](O)[C@H]1O (some centres undefined)	inactive	
O=C(O)C[C@H](O)C[C@H](O)/C=C/c1c(C2CC2)nc2ccccc2c1-c1ccc(F)cc1	inactive	
O=C(O)[C@H]1CCCC[C@H]1C(=O)N1CCc2ccccc2[C@H]1CN1C(=O)c2ccccc2C1=O	inactive	
Cc1ccc(Sc2cncc3sc(C(N)=O)cc23)cc1	inactive	
C=C1CC/C=C(/CO)C(=O)C[C@@H]2[C@@H]1CC2(C)C	inactive	
CCN(c1cc(C#CCN2CCOCC2)cc(C(=O)NCc2c(C)cc(C)[nH]c2=O)c1C)C1CCC(N(C)CCOC)CC1 (centres undefined)	inactive	
CC(C)C(C#N)O[C@@H]1O[C@H](CO[C@@H]2OC[C@](O)(CO)[C@H]2O)[C@@H](O)[C@H](O)[C@H]1O (some centres undefined)	inactive	
CC(C)=CCC[C@](C)(O[C@@H]1O[C@H](CO[C@@H]2OC[C@@H](O)[C@H](O)[C@H]2O)[C@@H](O)[C@H](O)[C@H]1O)[C@H]1CC[C@]2(C)[C@@H]1[C@H](O)C[C@@H]1[C@@]3(C)CC[C@H](O[C@@H]4O[C@H](CO)[C@@H](O)[C@H](O)[C@H]4O[C@@H]4O[C@H](CO)[C@@H](O)[C@H](O)[C@H]4O)C(C)(C)[C@@H]3CC[C@]12C	inactive	
CNc1nc(Nc2cnn([C@H]3CCN(C4COC4)C[C@@H]3F)c2Cl)ncc1C(F)(F)F	inactive	

Reference: PubChem BioAssay (NCATS)
